Assay results as given in PubChem BioAssay (NCATS).
Where “and” joins values, the source holds several entries; their conditions need not be identical. Equal values may be shown once. Records with an inconclusive call do not appear. This is one part of the list. Calls of active or inactive are those of the source. Unless noted, the call rests on the fitted dose curve; in most records, active means well fitted inhibition curve with a large enough effect; inconclusive means small, poorly fitted or top-dose-only effect; inactive means flat fitted curve, though single readings scatter.

Columns and labels:
[1] = target: Fructose-bisphosphate aldolase A (Oryctolagus cuniculus) (UniProt P00883); assay: qHTS Assay for Inhibitors of Fructose-1,6-bisphosphate Aldolase from Giardia Lamblia: Rabbit FBPA Selectivity (AID 2794); further: on the % scale 0 is the no-effect control and ±100 the full control effect; nearly all actives have a fitted effect of over 60% in size
Procedure, shortened: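 AmpLite Red readout, ex/em 525/598 nm. Rabbit FBPA, GAP-linked coupling enzymes; 10 min cpd preincubation, then 20 min after substrate, both RT. Concentration-response up to 57.5 uM final.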

[2] = target: Lysosomal acid glucosylceramidase (Homo sapiens) (UniProt P04062); assay: Glucocerebrosidase-p2 (AID 348; in the data active means potency below about 10 µM; further: potency means the concentration at half of the fitted maximal effect); conditions: purified GBA, blue fluorogenic substrate, 40 min
Procedure, shortened: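 Normal human glucocerebrosidase (0.2 nM) with blue fluorogenic substrate (80 uM final) in citrate/phosphate pH 5.9 with 10mM sodium taurocholate, 0.01% tween-20; 40 min RT, NaOH/glycine stop; fluorescence Ex 365/Em 440; AC50 from a titration from 0.6 nM upwards.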

[3] = AP1 Signaling Pathway (AID 357; active means well fitted curve in either direction with a large enough effect, not every such curve was filed as active;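 further: ME-180 reporter cells stimulated with EGF at its EC50 level; on the % scale 0 is the no-effect control and ±100 the full control effect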); conditions: ME-180 AP-1-bla reporter, EGF-induced, beta-lactamase ratio, 5 h
Procedure, shortened: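 AP-1-bla ME-180 cells, Opti-MEM + 0.5% dialyzed FBS, plated overnight 37 °C. Cpd titration + EC50 EGF, 5 h 37 °C. CCF4 2.5 h RT; ex 405, em 460/530 ratio → %activity, AC50.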

[4] = Stat Signaling Pathway (AID 446; active means well fitted curve in either direction with a large enough effect, not every such curve was filed as active;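 further: ME-180 cervical cancer cells given 40 pM IL-6 alongside compound; SIE-controlled beta-lactamase reporter measured as 460/530 nm FRET emission ratio; on the % scale 0 is the no-effect control and ±100 the full control effect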); conditions: ME-180 (cervical carcinoma) SIE beta-lactamase reporter, IL-6 stimulated, 5 h
Procedure, shortened: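 Emission at 460 and 530 nm (excitation 405 nm) reports SIE-controlled beta-lactamase in ME-180 cells. Cells received compound with 40 pM IL-6 for 5 hrs at 37 C; data scaled between 300 pM IL-6 and 125 nM JAK-inhibitor controls.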

[5] = target: Glucocorticoid receptor (Homo sapiens) (UniProt P04150); assay: GR-GFP Redistribution (AID 450;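 active means compounds whose dose series gives a full or clear partial fitted curve of increased nuclear translocation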; further: potency means the concentration at half of the fitted maximal effect); conditions: U2OS GR-GFP nuclear translocation, laser cytometry, 2 h
[6] = target: Glucocorticoid receptor (Homo sapiens) (UniProt P04150); assay: GR-EFC Redistribution (AID 451; calls by dose curve; further: potency means the concentration at half of the fitted maximal effect); conditions: CHO-K1 GR-EFC translocation, beta-gal luminescence, 2 h
Procedure, shortened: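 CHO-K1 cells expressing nuclear EA and GR-ED fragments of b-gal; compounds titrated up to 46 uM final, 2 h at 37 C. GR nuclear translocation read as complemented b-gal luminescence after 1 h RT detection.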

[7] = target: Mitogen-activated protein kinase 10 (Mus musculus) (UniProt Q61831); assay: JNK3 AlphaScreen Assay (AID 530; active means well fitted curve in either direction with a large enough effect, not every such curve was filed as active;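 further: kinase came from lysate of stimulated human HepG2 cells; signal reports phosphorylation of biotinylated GST-cJun 1-79 at Ser73 with 10 µM ATP; on the % scale 0 is the no-effect control and ±100 the full control effect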)
Procedure, shortened: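 Activity was read by AlphaScreen after JNK3-containing HepG2 lysate (cytokine pre-activated) phosphorylated biotinylated GST-cJun with 10 uM ATP at room temperature. Phospho-Ser73 cJun antibody with Protein-A acceptor beads provided detection.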

[8] = target: 3',5'-cyclic-AMP phosphodiesterase 4B (Homo sapiens) (UniProt Q07343); assay: qHTS Assay for Inhibitors of PDE-IV (AID 607; active means well fitted activation curve with a large enough effect in the main read-out, with a control signal flat, not every such curve was filed as active; further: % of control where 0% means no effect)
Procedure, shortened: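 The readout is membrane depolarisation from a cAMP-sensing CNG channel, detected with a potential dye at ex 535/em 590. Cells were HEK293-derived (endogenous PDE-IV) at 1000 cells/well, titrated up to 22.9 uM final.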

[9] = target: Ubiquitin carboxyl-terminal hydrolase 1 (Homo sapiens) (UniProt O94782); assay: Inhibitors of USP1/UAF1: Pilot qHTS (AID 504865);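 further: rhodamine fluorescence freed from ubiquitin-rhodamine substrate followed over time; top concentration of the series differs between compounds; on the % scale 0 is the no-effect control and ±100 the full control effect; nearly all actives have a fitted effect of over 35% in size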
Procedure, shortened: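 Enzyme-free wells gave the negative control, while test wells held 1nM USP1/UAF1 preincubated with compound for 15 min at room temperature. Ub-Rho at 150nM final started the reaction, and fluorescence at 480/540 nm was recorded kinetically.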

[10] = qHTS profiling for inhibitors of Plasmodium falciparum proliferation (AID 504749); further: potency means the concentration at half of the fitted maximal effect;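 on activity, negative = inhibition: 0% = DMSO vehicle and full inhibition = artemisinin control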; on all read-outs here: nearly all actives have a fitted effect of over 60% in size; conditions: P. falciparum in erythrocytes, SYBR Green DNA, 72 h; for activity, negative = inhibition: at 28.7 µM (top of the series)
Procedure, shortened: (§1)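 Each compound contacts P. falciparum-infected red blood cells for 72 h at 37 C; lysis buffer (Tris, EDTA, saponin, Triton X, SYBR Green I) is added and fluorescence measured next morning; values normalized to controls.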

AS120 = assay: as above; conditions: P. falciparum in erythrocytes, SYBR Green DNA, 72 h; series mostly up to 28.7 µM
Procedure, shortened: as §1

CP192 = assay: as above; conditions: P. falciparum in erythrocytes, SYBR Green DNA, 72 h; series mostly up to 28.7 µM
Procedure, shortened: as §1

CP203 = assay: as above; conditions: P. falciparum in erythrocytes, SYBR Green DNA, 72 h; series mostly up to 28.7 µM
Procedure, shortened: as §1

CP247 = assay: as above; conditions: P. falciparum in erythrocytes, SYBR Green DNA, 72 h; series mostly up to 28.7 µM
Procedure, shortened: as §1

DFO2036 = assay: as above; conditions: P. falciparum in erythrocytes, SYBR Green DNA, 72 h; series mostly up to 28.7 µM
Procedure, shortened: as §1

PC49 = assay: as above; conditions: P. falciparum in erythrocytes, SYBR Green DNA, 72 h; series mostly up to 28.7 µM
Procedure, shortened: as §1

W2 = assay: as above; conditions: P. falciparum in erythrocytes, SYBR Green DNA, 72 h; series mostly up to 28.7 µM
Procedure, shortened: as §1

[11] = target: Cytochrome P450 1A2 (Homo sapiens) (UniProt P05177); assay: p450-cyp1a2 (AID 410; calls by dose curve; further: potency means the concentration at half of the fitted maximal effect;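 on activity change, negative = inhibition: -100% = full effect of reference inhibitor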)
Procedure, shortened: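 O-Demethylation of luciferin 6' methyl ether by human CYP1A2 is monitored as luciferase luminescence. Substrate sits at Km (100uM); enzyme is 20nM. Values are scaled to 57 uM furafylline as maximal inhibition.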

[12] = NFAT Signaling Pathway (AID 444; active means well fitted curve in either direction with a large enough effect, not every such curve was filed as active;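 further: carbachol stimulus at about its EC50 of 1 µM final; on the % scale 0 is the no-effect control and ±100 the full control effect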); conditions: Jurkat NFAT-bla M1, carbachol, beta-lactamase ratio, 5 h; at 7.69 µM (top of the series) unless noted
Procedure, shortened: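 Jurkat cells with NFAT-driven β-lactamase reporter and co-expressed M1 receptor, stimulated with carbachol (final 1 uM, ~EC50), compound titration, 5 h at 37 °C. CCF4 loaded 1 h at RT; 460/530 nm ratio gave %activity and AC50.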

[13] = qHTS Assay for Inhibitors of Fructose-1,6-bisphosphate Aldolase from Giardia Lamblia: Coupling assay counterscreen confirmation (AID 2795); further: on the % scale 0 is the no-effect control and ±100 the full control effect; nearly all actives have a fitted effect of over 55% in size
Procedure, shortened: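 Counterscreen, no aldolase: coupling enzyme reagent + cpd (up to 57.5 uM final), 10 min RT; add substrate + coupling system + AmpLite Red, 20 min RT; fluorescence ex 525/em 598 nm.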

[14] = at 7.69 µM (top of the series) unless noted

Sequence of Ubiquitin carboxyl-terminal hydrolase 1 (Homo sapiens) (O94782 whole entry, looked up): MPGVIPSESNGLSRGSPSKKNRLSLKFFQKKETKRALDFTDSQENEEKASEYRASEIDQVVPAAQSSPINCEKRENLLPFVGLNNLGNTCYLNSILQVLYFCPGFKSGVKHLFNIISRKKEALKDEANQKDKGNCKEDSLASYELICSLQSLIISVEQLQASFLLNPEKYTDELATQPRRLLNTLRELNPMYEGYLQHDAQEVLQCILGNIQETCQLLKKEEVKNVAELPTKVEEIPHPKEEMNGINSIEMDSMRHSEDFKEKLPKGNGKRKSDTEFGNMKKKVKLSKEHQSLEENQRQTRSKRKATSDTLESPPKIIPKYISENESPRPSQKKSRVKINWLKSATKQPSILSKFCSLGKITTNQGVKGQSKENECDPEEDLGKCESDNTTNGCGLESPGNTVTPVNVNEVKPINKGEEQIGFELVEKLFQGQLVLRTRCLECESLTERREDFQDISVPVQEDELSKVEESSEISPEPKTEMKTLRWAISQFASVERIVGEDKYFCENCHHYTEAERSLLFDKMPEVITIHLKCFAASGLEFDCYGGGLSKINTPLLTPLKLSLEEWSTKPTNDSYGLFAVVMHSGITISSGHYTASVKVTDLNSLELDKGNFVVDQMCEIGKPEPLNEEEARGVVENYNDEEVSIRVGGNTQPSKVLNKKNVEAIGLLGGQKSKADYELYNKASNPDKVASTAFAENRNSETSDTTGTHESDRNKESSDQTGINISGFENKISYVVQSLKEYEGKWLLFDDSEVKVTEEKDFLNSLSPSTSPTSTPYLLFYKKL
Sequence of Fructose-bisphosphate aldolase A (Oryctolagus cuniculus) (P00883 whole entry, looked up): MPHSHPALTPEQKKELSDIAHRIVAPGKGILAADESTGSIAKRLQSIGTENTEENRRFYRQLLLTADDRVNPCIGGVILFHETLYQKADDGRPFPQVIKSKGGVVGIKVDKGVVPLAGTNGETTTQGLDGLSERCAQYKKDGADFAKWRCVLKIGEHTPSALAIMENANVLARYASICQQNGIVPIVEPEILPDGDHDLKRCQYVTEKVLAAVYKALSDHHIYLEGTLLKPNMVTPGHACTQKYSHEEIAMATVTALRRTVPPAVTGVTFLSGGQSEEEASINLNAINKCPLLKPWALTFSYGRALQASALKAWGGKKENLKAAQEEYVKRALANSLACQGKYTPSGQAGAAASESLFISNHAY
Sequence of Glucocorticoid receptor (Homo sapiens) (P04150 whole entry, looked up, the tested form may be a part): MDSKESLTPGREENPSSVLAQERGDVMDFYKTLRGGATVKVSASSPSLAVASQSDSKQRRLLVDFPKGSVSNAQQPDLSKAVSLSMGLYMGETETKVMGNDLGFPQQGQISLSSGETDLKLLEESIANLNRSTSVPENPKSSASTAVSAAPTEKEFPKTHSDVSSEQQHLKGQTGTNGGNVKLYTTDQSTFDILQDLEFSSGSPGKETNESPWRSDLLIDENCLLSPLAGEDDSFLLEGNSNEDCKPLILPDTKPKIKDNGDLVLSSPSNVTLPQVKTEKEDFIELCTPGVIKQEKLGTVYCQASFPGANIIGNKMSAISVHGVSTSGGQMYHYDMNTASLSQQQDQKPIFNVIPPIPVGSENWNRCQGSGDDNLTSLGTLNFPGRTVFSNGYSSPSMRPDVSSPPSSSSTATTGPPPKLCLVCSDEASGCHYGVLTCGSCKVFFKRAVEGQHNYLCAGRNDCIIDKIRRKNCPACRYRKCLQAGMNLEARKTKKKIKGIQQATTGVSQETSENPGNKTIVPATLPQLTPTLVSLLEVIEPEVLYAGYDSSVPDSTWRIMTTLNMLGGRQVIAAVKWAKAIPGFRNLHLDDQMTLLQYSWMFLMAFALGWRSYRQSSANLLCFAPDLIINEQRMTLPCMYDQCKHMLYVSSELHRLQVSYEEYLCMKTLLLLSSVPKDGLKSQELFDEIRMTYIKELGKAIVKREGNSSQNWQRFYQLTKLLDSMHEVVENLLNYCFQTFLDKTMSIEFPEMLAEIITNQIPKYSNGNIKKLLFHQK
Sequence of Cytochrome P450 1A2 (Homo sapiens) (P05177 whole entry, looked up): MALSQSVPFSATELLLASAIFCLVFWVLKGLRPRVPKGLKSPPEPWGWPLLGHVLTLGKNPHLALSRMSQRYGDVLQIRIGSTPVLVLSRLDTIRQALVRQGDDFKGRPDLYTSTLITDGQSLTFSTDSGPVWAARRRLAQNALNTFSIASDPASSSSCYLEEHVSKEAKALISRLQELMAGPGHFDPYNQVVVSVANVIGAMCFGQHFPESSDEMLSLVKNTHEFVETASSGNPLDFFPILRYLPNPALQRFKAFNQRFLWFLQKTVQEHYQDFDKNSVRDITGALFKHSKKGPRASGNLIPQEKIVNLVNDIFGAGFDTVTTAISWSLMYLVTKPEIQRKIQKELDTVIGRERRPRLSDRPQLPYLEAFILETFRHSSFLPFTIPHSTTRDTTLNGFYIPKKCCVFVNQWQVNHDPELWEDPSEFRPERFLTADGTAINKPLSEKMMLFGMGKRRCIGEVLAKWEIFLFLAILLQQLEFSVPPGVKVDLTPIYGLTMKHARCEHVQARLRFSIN
Sequence of 3',5'-cyclic-AMP phosphodiesterase 4B (Homo sapiens) (Q07343 whole entry, looked up): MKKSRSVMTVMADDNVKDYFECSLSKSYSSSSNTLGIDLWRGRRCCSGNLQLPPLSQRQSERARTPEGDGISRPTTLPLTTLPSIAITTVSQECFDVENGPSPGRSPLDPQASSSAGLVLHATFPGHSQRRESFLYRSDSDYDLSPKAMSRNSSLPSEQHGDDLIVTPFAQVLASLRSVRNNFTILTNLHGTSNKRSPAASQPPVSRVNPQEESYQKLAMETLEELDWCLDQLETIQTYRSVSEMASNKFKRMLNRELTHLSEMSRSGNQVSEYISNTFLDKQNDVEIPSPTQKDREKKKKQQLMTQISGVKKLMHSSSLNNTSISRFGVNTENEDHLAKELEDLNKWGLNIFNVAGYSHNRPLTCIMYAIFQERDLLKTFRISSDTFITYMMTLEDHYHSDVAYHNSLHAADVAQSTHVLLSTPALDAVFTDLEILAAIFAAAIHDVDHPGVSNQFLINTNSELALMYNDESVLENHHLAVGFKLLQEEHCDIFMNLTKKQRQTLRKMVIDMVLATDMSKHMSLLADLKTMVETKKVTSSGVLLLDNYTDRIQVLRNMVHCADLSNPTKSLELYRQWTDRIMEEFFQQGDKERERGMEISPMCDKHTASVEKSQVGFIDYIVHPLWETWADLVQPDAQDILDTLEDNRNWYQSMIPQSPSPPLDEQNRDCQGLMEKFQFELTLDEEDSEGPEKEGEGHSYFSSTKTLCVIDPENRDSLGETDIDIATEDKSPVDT
Sequence of Lysosomal acid glucosylceramidase (Homo sapiens) (P04062 whole entry, looked up): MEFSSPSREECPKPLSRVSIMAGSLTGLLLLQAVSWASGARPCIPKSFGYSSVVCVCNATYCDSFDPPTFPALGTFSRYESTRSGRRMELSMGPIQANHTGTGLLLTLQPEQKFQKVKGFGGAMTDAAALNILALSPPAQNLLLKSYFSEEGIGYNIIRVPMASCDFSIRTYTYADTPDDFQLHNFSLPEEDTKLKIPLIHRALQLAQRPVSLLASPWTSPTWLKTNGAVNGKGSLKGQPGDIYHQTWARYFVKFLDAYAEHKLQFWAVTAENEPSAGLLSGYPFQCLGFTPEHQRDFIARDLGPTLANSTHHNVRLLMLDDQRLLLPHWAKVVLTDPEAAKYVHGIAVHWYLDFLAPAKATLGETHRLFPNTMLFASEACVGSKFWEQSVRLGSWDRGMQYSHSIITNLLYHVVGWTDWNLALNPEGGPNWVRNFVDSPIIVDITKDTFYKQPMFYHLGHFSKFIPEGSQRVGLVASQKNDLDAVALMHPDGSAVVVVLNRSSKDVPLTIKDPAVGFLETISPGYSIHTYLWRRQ

O=C(CN1CCN(Cc2ccccc2)CC1)Nc1ccc(F)c(F)c1
inactive: outcome [1]

CC(C)(c1ccccc1)c1ccc(OCCN2CCCC2)cc1
inactive: outcome [1]

Cc1cn([C@H]2C[C@H](N=[N+]=[N-])[C@H](CO)O2)c(=O)[nH]c1=O
inactive: Potency [2] > 11.4 µM | activity change, negative = inhibition ([3]; at 7.69 µM (top of the series)) 11.1% | activity change, negative = inhibition ([3]; at 38 µM (top of the series)) 1.21% | activity, negative = inhibition ([4]; at 7.69 µM (top of the series)) -1.74% | activity, negative = inhibition ([4]; at 38 µM (top of the series)) 22.1% | Potency [5] > 46 µM | Potency [6] > 46 µM and > 9.22 µM | Potency [7] | Potency [8] | Potency [9] | activity, negative = inhibition ([10]; parasite line A) 7.02% | activity, negative = inhibition ([10]; parasite line B) 2.08% | Potency (AS120) | Potency (CP192) | Potency (CP203) | Potency (CP247) | Potency (DFO2036) | Potency (PC49) | Potency (W2)

O=C(O)[C@@H](S)[C@H](S)C(=O)O
active: Potency ([10]; parasite line A) 10 µM | Potency ([10]; parasite line B) 7.08 µM | Potency (AS120) 5.62 µM | Potency (CP192) 12 µM | Potency (CP203) 10.7 µM | Potency (CP247) 7.94 µM | Potency (DFO2036) 8.91 µM | Potency (PC49) 11.2 µM | Potency (W2) 3.38 µM
inactive: Potency [2] > 11.4 µM | activity change, negative = inhibition [3, 14] 8.2% | Potency [11] | activity change, negative = inhibition [12] -7.29% | activity, negative = inhibition [4, 14] 1.47% | Potency [5] > 46 µM | Potency [6] > 9.22 µM | Potency [7] | Potency [8]

NS(=O)(=O)c1cc2c(cc1Cl)N[C@H](Cc1ccccc1)NS2(=O)=O
inactive: Potency [2] > 11.4 µM | activity change, negative = inhibition [3, 14] -4.23% | activity change, negative = inhibition [12] 23.7% | activity, negative = inhibition [4, 14] 1.94% | Potency [5] > 46 µM | Potency [6] > 9.22 µM | Potency [7] | Potency [8] | Potency [9] | activity, negative = inhibition ([10]; parasite line A) 6.22% | activity, negative = inhibition ([10]; parasite line B) -2.36% | Potency (AS120) | Potency (CP192) | Potency (CP203) | Potency (CP247) | Potency (DFO2036) | Potency (PC49) | Potency (W2)
active: Potency [11] 3.16 µM

Cc1nc2cnc(OCc3ccccc3)nc2n(Cc2ccc(F)cc2)c1=O
active: Potency [11] 7.94 µM
inactive: Potency [2] > 11.4 µM | activity change, negative = inhibition [3, 14] -22.4% | activity change, negative = inhibition [12] -22.3% | activity, negative = inhibition [4, 14] -3.29% | Potency [5] > 9.22 µM | Potency [6] > 46 µM | Potency [7]

O=C(O)c1ccccc1CN1CCC[C@@H](C(=O)O)C1
inactive: Potency [2] > 11.4 µM | activity change, negative = inhibition [3, 14] -3.95% | Potency [11] | activity change, negative = inhibition [12] 12.7% | activity, negative = inhibition [4, 14] 8.09% | Potency [5] > 46 µM | Potency [6] > 9.22 µM | Potency [7] | Potency [8]

CC(=O)NC1CCN(CC(=O)Nc2nccs2)CC1
inactive: outcome [1] | outcome [13]

CC(C)(C)NC[C@@H](O)c1ccc(O)c(CO)n1
inactive: Potency [2] > 11.4 µM | activity change, negative = inhibition [3, 14] -2.07% | activity change, negative = inhibition [11] 10.1% [at 2.29 µM] | activity change, negative = inhibition [12] 10.1% | activity, negative = inhibition [4, 14] 19.4% | Potency [5] > 46 µM | Potency [6] > 9.22 µM | Potency [7] | Potency [8] | Potency [9] | activity, negative = inhibition ([10]; parasite line A) 8.88% | activity, negative = inhibition ([10]; parasite line B) 0.372% | Potency (AS120) | Potency (CP192) | Potency (CP203) | Potency (CP247) | Potency (DFO2036) | Potency (PC49) | Potency (W2)

CN1CCCc2cc(C#N)c(=O)[nH]c21
inactive: outcome [13]

Cc1cnc(NC(=O)c2ccccn2)s1
inactive: outcome [1]

CCN1CCc2c(C#N)c(NCc3ccccc3)nc(NCCO)c2C1
inactive: activity change, negative = inhibition [3, 14] -9.55% [at 17.2 µM] | activity change, negative = inhibition [12] -11% [at 17.2 µM] | activity, negative = inhibition [4, 14] -0.118% [at 17.2 µM] | Potency [5] > 20.6 µM | outcome [1]

CCC(C)(C)c1ccc(Oc2cccc(C(=O)O)c2)cc1
inactive: Potency [2] > 11.4 µM | activity change, negative = inhibition [3, 14] -11.1% | Potency [11] | activity change, negative = inhibition [12] -3.61% | activity, negative = inhibition [4, 14] -0.214% | Potency [5] > 46 µM | Potency [6] > 9.22 µM | Potency [7] | Potency [8]

CCN(CC(=O)Nc1ccc(S(=O)(=O)N2CCCC2)cc1)CC(=O)Nc1cccc(OC)c1
inactive: outcome [1] | outcome [13]

CCN(CC(=O)NC(=O)NCc1ccccc1)Cc1nc2ccccc2c(=O)[nH]1
inactive: outcome [1]

COc1cccc(Cn2c(=O)c(C)nc3cnc(Oc4cccc(Cl)c4)nc32)c1
active: Potency [11] 25.1 µM
inactive: Potency [2] > 11.4 µM | activity change, negative = inhibition [3, 14] -22.3% | activity change, negative = inhibition [12] -7.01% | activity, negative = inhibition [4, 14] -2.38% | Potency [5] > 9.22 µM | Potency [6] > 46 µM | Potency [7]

COc1ccc2cc1Oc1ccc(cc1)C[C@H]1c3cc(c(OC)cc3CCN1C)Oc1c(OC)c(OC)cc3c1[C@@H](C2)N(C)CC3
inactive: Potency [2] > 11.4 µM | activity change, negative = inhibition ([3]; at 7.69 µM (top of the series)) -3.56% | activity change, negative = inhibition ([3]; at 17.2 µM (top of the series)) -5.15% | activity, negative = inhibition ([4]; at 7.69 µM (top of the series)) -1.58% | activity, negative = inhibition ([4]; at 17.2 µM (top of the series)) -5.25% | Potency [5] > 20.6 µM and > 46 µM | Potency [6] > 20.6 µM and > 46 µM and > 9.22 µM | Potency [7] | Potency [8] | Potency [9]

Oc1[nH]c2ccc(Br)cc2c1N=Nc1nn[nH]n1
inactive: outcome [13]

Cc1ccc(C(=O)Nc2nnc(C3=COCCO3)o2)cc1C
inactive: outcome [1] | outcome [13]
